Source: PubChem
L3MBTL1 inh = blocks human L3MBTL1 | Q9Y468 | 230,000 tested, 0.66% active | AID 485360 | AlphaScreen L3MBTL1–H3K9me1 peptide binding | Potency, µM (doses to about 57.1 µM), without a hit: at the top dose activity, negative = inhibition, hits mostly inhibitors; further: on the % scale 0 is the no-effect control and ±100 the full control effect; nearly all actives have a fitted effect of over 60% in size
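L3MBTL1 (50 nM) pre-complexed 30 min with biotinylated H3(1-15)K9me1 peptide (75 nM), then compounds added for 30 min at room temperature; AlphaScreen streptavidin donor/nickel chelate acceptor beads (10 ug/mL final) read after 30 min dark incubation.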
WRN inhibitor = WRN helicase (human) inhibition; WRN helicase unwinding, fluorescent forked duplex, kinetic; Q14191; Potency, µM (series often up to 114 µM), for inactives: at the highest dose activity change, negative = inhibition, usual class: inhibitors; AID 651768; 360,000 tested, 0.46% active; further: on the % scale 0 is the no-effect control and ±100 the full control effect; nearly all actives have a fitted effect of over 55% in size
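Kinetic red-fluorescence monitoring (525/598 nm) tracks WRN helicase activity after 100 nM fluorophore-quencher forked duplex and 2 mM ATP are added to 20 nM enzyme pretreated 15 min at room temperature with compound.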
Pol eta inh = blocks human DNA polymerase eta activity; recombinant Pol eta, fluorescent DNA replication assay; Potency, µM (highest dose often 114 µM), without a hit: at the highest dose activity change, negative = inhibition, usual class: inhibitors; 390,000 tested, 1.2% active; AID 588591; further: on the % scale 0 is the no-effect control and ±100 the full control effect
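Pol eta (10 nM) was preincubated with compounds for 15 min at room temperature, after which fluorescent replication substrate (50 nM final) was added to start the reaction. Fluorescence was read kinetically at 0 and 10 min.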
Pol iota inh = DNA polymerase iota (human) inhibition; Pol iota fluorescent replication assay, 10 min; Potency, µM (series often up to 115 µM), without a hit: top-dose activity, negative = inhibition, actives largely listed as inhibitors; 390,000 tested, 1% active; AID 588590
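Pol iota at 10 nM preincubated 15 min with compounds at room temperature; reaction started with fluorescent substrate, 50 nM final. Fluorescence read kinetically at 0 and 10 min; buffer-only wells as negative control.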
POLK inh = blocks human DNA polymerase kappa activity; 400,000 tested, 0.53% active; purified Pol kappa, fluorescent DNA synthesis assay, 10 min; Potency, µM (top dose mostly 107 µM), without a hit: at the highest dose activity, negative = inhibition, most hits filed as inhibitors; Q9UBT6; further: on the % scale 0 is the no-effect control and ±100 the full control effect
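Here, compound and 10 nM enzyme are combined for 15 min at room temperature; adding 50 nM substrate (final) starts DNA synthesis, tracked by fluorescence at 0 and 10 min against buffer-only wells.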
POLB inh = inhibitors of human DNA polymerase beta; P06746; Pol beta primer extension/strand displacement, fluorescence kinetic; Potency, µM (top dose mostly 114 µM), for the others: at the top dose activity change, negative = inhibition, actives largely listed as inhibitors; 340,000 tested, 1.3% active; further: on the % scale 0 is the no-effect control and ±100 the full control effect
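Kinetic readout of DNA synthesis with strand displacement by Pol beta. Compound and 10 nM enzyme sit 15 min at room temperature; 50 nM substrate starts the reaction, read immediately and at 10 min.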
Numbers without * were called inactive; ? = inconclusive; . = not tested or not shown; [ ] = dose if it differs, or a comment. Shown are actives, neighbours in structure and some others; about 2.5% of the full set was active somewhere. The call rests on the fitted dose curve; in most records, active means well fitted curve in the direction sought with a large enough effect; inconclusive means small, poorly fitted or top-dose-only effect, or another doubt; inactive means no such curve, though single readings can be large; an effect the other way counts as inactive or inconclusive. Potency means the concentration at half of the fitted maximal effect.

SMILES	L3MBTL1 inh	WRN inhibitor	Pol eta inh	Pol iota inh	POLK inh	POLB inh
CC1=C(C(=O)Nc2ccccc2)C(c2ccc(Cl)cc2)n2c(s/c(=C/c3cccc(OCC(=O)O)c3)c2=O)=N1 (stereo not given)	?	?	56.2µM*	?	-12.6%	79.4µM*
CCc1cccc2sc(N3CCN(C(=O)C4CC4)CC3)nc12	.	.	-14.7%	20.0%	-2.6%[60.1 µM]	0.5%
CCOc1cc(NC(=O)c2ccco2)c(OCC)cc1NC(=O)c1cc(OC)c(OC)c(OC)c1	.	0.8%	-4.1%	39.3%	-10.6%	-5.7%
CC1=NN2C(=N)/C(=C\c3cc(C)n(-c4ccccc4)c3C)C(=O)N=C2S1	.	-1.8%	-15.0%	39.2%	-1.0%	11.5%
Cc1sc2ccccc2[n+]1CC(=O)O	-6.1%	50.1µM*	-5.8%	?	-0.5%	0.3%
CCOC(=O)C1=C(C)NC(=O)NC1c1ccc(Br)o1 (stereo not given)	-0.2%	-3.5%	-11.6%	69.7%	-1.0%	1.9%
COc1cc(C=O)ccc1OCCOCCOc1c(C)cc(Cl)cc1Cl	?	-8.2%	-12.5%	1.9%	-4.9%	10µM*
CCCn1c(SCC(=O)NC(=O)NCc2ccco2)n[nH]c1=O	.	.	.	.	.	14.1µM*
Cc1ccnc(NS(=O)(=O)c2ccc(NC(=O)c3cc(-c4ccccc4)nc4ccccc34)cc2)n1	-7.7%	?	11.7%	-2.8%	-8.7%	28.2%
Oc1cc(NCc2ccc(F)cc2)cc2cccnc12	6.1%	.	-13.6%	76.8%	-5.9%	.
CCOC(=O)c1sc2nc(C)[nH]c(=S)c2c1C	.	-1.6%	-18.6%	11.9%	-4.9%	-12.9%
CCc1ccc2[nH]c3nc(SCc4nnc(-c5ccccc5)o4)nnc3c2c1	.	-5.9%	-10.9%	21.9%	-7.1%	1.7%
O=c1c2c([nH]c3ccccc13)CCCC2	4.0%	-0.5%	-10.0%	4.5%	-1.6%	27.5%
CN(C)c1ccc(/C=C/c2sc3ccccc3[n+]2CCCCI)cc1	.	.	.	79.4µM*	50.1µM*	.
COc1ccc(O)c(/C=N/NC(=O)c2cccc(N3CCCC3=O)c2)c1	.	4.4%	-9.3%	?	0.4%	17.5%
O=C(CN1CCOCC1)N/N=C/c1ccc(-c2ccc(C(=O)O)cc2)o1	.	-8.2%	39.8µM*	-0.3%	-28.9%	?
CC1(C)C(=O)Nc2ccccc2N1C(=O)COC(=O)c1cc(S(=O)(=O)N2CCOCC2)ccc1F	-17.3%	-15.0%	?	39.8µM*	?	39.8µM*
Cc1ccccc1CSc1nnnn1-c1ccc(C(N)=O)cc1	.	-11.0%	-22.0%	134.9%	-7.4%	-13.5%
CCOC(=O)c1ccc(NC(=O)CSc2ncc(S(=O)(=O)c3ccc(C)c(Cl)c3)c(=O)[nH]2)cc1	.	.	?	?	-4.9%[60.1 µM]	89.1µM*
CC(C)(C)c1nnc(NS(=O)(=O)c2cc(Cl)ccc2Cl)s1	6.6%	-1.6%	-2.2%	0.4%	-10.9%	1.7%
O=C(Nc1cc(Cl)cc(Cl)c1)c1coc(=O)c(Br)c1	?	?	?	28.2µM*	79.4µM*	28.2µM*
COc1ccc(C)cc1NC(=O)CSc1ccc(-c2ccco2)nn1	.	-12.9%[11.6 µM]	?	31.6µM*	?	-3.5%
Cc1ccc2c(c1)C(=O)OC(C(=O)Nc1ncc(Cc3ccc(Cl)cc3)s1)C2 (stereo not given)	.	.	-7.7%	13.9%	-8.8%	-3.6%
CCCCN1CC(O)=C(c2nc(-c3ccc(Br)cc3)cs2)C1=N	-2.7%	-9.3%	?	14.2%	1.1%	5.01µM*
Cc1ccc(NC(=O)CN(C)C(=O)c2cccc(S(=O)(=O)NCc3ccco3)c2)cc1	?	-19.6%	?	56.2µM*	?	.
Cc1ccc(Cl)cc1NC(=O)Cn1ncc2c(C)n(Cc3ccccc3F)c(C)c2c1=O	.	.	?	?	-31.9%	12.6µM*
